These results are taken from PubChem BioAssay.

Structures are written as SMILES. Active and inactive are the calls of the source. Unless noted, the rule behind the calls is not given here.

Assay [1] is described as follows: HepG2 liver cancer cell viability effects, profiling panel, resazurin fluorescence, 24 h, PK04 Diversity Set (AID 1172). Note: test concentration not given here. The following applies: higher = more signal. In general terms: Resazurin is reduced to fluorescent resorufin, in cell work by metabolically active cells.
Assay [2] in a line: basal S. cerevisiae growth modulation, no modifier, primary screen, OD600, strain BY4716, 24 h, basal condition (AID 1173). The following applies: OD600, 24 h, higher = more signal, called active from +8 up or from −8 down.
Assay [3] is described as follows: MM1S myeloma cell viability, profiling panel, resazurin fluorescence, basal, 24 h, PK04 Diversity Set (AID 1174).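 Note: MM1S multiple myeloma cell line; test concentration not given here.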 To be noted: higher = more signal, called active from +8 up or from −8 down.
For assay [4], the target named is Dihydroorotate dehydrogenase (quinone), mitochondrial (Plasmodium falciparum (isolate 3D7)) (UniProt Q08210). In words: PfDHODH enzyme inhibitors, primary screen, biochemical, C-terminal His tag, absorbance 600 nm (AID 1175).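 Note: recombinant parasite enzyme with a five histidine tag at its C terminus; test concentration not given here.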 To be noted: DCIP absorbance 600 nm, higher = more signal, called active from +8 up or from −8 down.
Sequence of Dihydroorotate dehydrogenase (quinone), mitochondrial (Plasmodium falciparum (isolate 3D7)) (Q08210 whole entry, looked up): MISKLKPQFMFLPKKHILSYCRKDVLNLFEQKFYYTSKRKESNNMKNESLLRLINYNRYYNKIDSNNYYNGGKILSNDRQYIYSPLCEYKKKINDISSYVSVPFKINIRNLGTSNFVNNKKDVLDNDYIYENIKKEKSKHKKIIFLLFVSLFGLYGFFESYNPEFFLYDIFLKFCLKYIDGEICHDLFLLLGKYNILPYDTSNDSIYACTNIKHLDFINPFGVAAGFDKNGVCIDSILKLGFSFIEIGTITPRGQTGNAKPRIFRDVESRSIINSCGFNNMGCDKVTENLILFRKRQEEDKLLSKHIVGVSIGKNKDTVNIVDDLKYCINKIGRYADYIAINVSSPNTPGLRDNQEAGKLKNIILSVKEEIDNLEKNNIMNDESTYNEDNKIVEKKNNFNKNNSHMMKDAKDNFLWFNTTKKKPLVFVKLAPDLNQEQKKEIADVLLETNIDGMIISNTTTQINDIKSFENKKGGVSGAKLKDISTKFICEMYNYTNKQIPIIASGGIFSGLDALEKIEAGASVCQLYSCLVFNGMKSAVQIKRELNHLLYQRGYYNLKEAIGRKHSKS
Assay [5] in a line: P. aeruginosa biofilm formation inhibitors, primary screen, strain PAO1, LB-PBS medium, absorbance 600 nm (AID 1176). Note: test concentration not given here. To be noted: P. aeruginosa PAO1 growth/biofilm, A600, 12 h; higher = more signal.
The nature of assay [6]: S. cerevisiae RM11-1a growth modifiers, primary screen, strain RM11-1a, OD600, basal, 24 h (AID 1177).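 Note: cultures grown under basal conditions with no added stressor; test concentration not given here.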 The following applies: OD600, 24 h, higher = more signal, called active from +8 up or from −8 down.
Assay [7] in a line: E. coli acrAB mutant growth effects, primary screen, E. coli filamentation inducers, strain DRC39, OD650, 24 h (AID 1178).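 Note: growth measured as culture turbidity by optical density at 650 nm; test concentration not given here.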 To be noted: higher = more signal, called active from +8 up or from −8 down.
Assay [8] in a line: E. coli acrAB mutant growth effects, primary screen, E. coli filamentation inducers, strain DRC39, OD650, 48 h (AID 1179).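 Note: screen aims at cell division blockers that make cells filament.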 The following applies: E. coli DRC39 delta-acrAB growth, higher = more signal, called active from +8 up or from −8 down.
The nature of assay [9]: RPMI8226 myeloma cell viability, profiling panel, resazurin fluorescence, basal, 24 h, PK04 Diversity Set (AID 1180).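 Note: RPMI8826 multiple myeloma cell line at 5000 cells per well; test concentration not given here.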 To be noted: higher = more signal.
Assay [10] deals with E3 ubiquitin-protein ligase XIAP (Homo sapiens) (UniProt P98170). Description: XIAP binders, primary screen, biophysical, small-molecule microarray, fluorescence 635 nm (AID 1181).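 Note: score merges 667 nm emission and signal to noise over triplicate slides.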 The following applies: small-molecule microarray binding, higher = more signal.
Sequence of E3 ubiquitin-protein ligase XIAP (Homo sapiens) (P98170 whole entry, looked up): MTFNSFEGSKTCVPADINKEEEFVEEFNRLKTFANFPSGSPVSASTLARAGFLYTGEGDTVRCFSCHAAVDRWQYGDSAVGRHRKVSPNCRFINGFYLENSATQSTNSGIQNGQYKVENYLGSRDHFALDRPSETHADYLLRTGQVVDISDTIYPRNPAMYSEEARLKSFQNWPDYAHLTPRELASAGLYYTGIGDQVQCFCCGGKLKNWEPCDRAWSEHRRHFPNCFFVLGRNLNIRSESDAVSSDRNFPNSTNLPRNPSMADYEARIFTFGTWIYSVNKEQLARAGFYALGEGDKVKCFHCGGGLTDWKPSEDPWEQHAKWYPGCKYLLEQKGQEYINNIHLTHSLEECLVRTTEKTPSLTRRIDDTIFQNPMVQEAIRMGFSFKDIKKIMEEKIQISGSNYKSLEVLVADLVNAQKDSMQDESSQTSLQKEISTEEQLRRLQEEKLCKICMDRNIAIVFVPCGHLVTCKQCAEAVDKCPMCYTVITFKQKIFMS

In the case of `CC(CCC(=O)OC[C@H]1O[C@H](C#Cc2ccccc2)C=C[C@@H]1Oc1ccc(C)cc1)=NOC(C)CN1CCCCc2nc(C)c(C)cc21` (stereo not given in full), the z-score is 0.172 in assay [1]; 0.546 (inactive) in [2]; -0.0229 (inactive) in assay [3]; 0.311 (inactive) in assay [5]; 0.46 (inactive) in assay [6]; 0.125 (inactive) in [7]. Also, the z-score in assay [8] was -0.116 (inactive); in assay [9], 0.304. For the same compound, the values for the composite z-score in assay [4] and in assay [10] were -0.669 (inactive) and -0.102, respectively.
On to `CCN1C(=O)[C@H]2[C@H]3[C@H](O)[C@H](O)CC(=NOCC(C)C)[C@H]3CC[C@H]2C1=O`, for which the z-score is -0.259 in assay [1]; -0.36 (inactive) in assay [2]; -0.929 (inactive) in assay [3]; -0.225 (inactive) in [5]; -0.117 (inactive) in [6]; 0.645 (inactive) in assay [7]. Besides, the results for the z-score in [8] and in [9] were 0.568 (inactive) and -0.971, respectively. The composite z-score in assay [4] was -0.649 (inactive); in assay [10], -0.122.
For the compound `CC(C)=CCCC(C)=CCON=C1C[C@@H](O)[C@@H](O)[C@@H]2[C@@H]3C(=O)N(C4CCCCC4)C(=O)[C@@H]3CC[C@H]12`, the z-score in [1] is -0.346; in [2], -0.339 (inactive); in assay [3], -2.69 (inactive); in assay [5] it was -0.437 (inactive); in [6], 0.577 (inactive); in assay [7], 0.354 (inactive). In addition, the z-score in assay [8] is 0.683 (inactive); in [9], -1.7. The composite z-score in [4] was 0.235 (inactive); in assay [10], -0.111.
Turning to `CC(=O)OC[C@H]1O[C@H](C#CCCc2ccccc2)C=C[C@@H]1OC(C)=O`, the z-score in assay [1] was -0.403; in assay [2], -1.17 (inactive); in [3], -0.841 (inactive); in [5] it was -0.0691 (inactive); in assay [6], 0.702 (inactive); in assay [7], 0.551 (inactive). Moreover, the z-score is -0.406 (inactive) in assay [8] and -0.0728 in assay [9]. In addition, the composite z-score in [4] was -0.419 (inactive); in assay [10] it was -0.105.
With `O=C1C[C@@H](O)[C@@H](O)[C@@H]2[C@@H]3C(=O)N(Cc4ccccc4)C(=O)[C@@H]3CC[C@H]12`, the z-score was -0.252 in assay [1]; -0.425 (inactive) in assay [2]; -0.136 (inactive) in assay [3]; 0.188 (inactive) in assay [5]; -0.163 (inactive) in [6]; -0.418 (inactive) in assay [7]. Besides, the z-score is -0.779 (inactive) in [8] and -0.14 in [9]. The composite z-score was 0.318 (inactive) in assay [4] and 0.468 in assay [10].
For `C[C@H]1CC[C@@H](C(=O)O)N[C@@H]1c1cccc(N2CCCC2=O)c1`, the z-score is 0.672 in assay [1]; -0.281 (inactive) in assay [2]; -0.0691 (inactive) in assay [3]; -0.163 (inactive) in [5]; 0.765 (inactive) in assay [6]; 0.968 (inactive) in assay [7]. The z-score in [8] was 0.215 (inactive); in [9], -0.652. The composite z-score in assay [4] was 0.552 (inactive); in assay [10], 0.0909.
As to `O=C1[C@H]2[C@H]3[C@H](O)[C@H](O)CC(=NO[C@@H]4O[C@H](CO)[C@@H](O)[C@H](O)[C@H]4O)[C@@H]3CC[C@H]2C(=O)N1C1CCCCC1`, the z-score in assay [1] is -0.841; in assay [2] it was 0.431 (inactive); in assay [3] it was -2.35 (inactive); in assay [5] it was 0.553 (inactive); in assay [6], 0.237 (inactive); in assay [7], -0.0163 (inactive). Besides, the z-score in assay [8] was 0.27 (inactive); in assay [9], -0.917. For the same compound, the composite z-score is -0.201 (inactive) in [4] and -0.132 in assay [10].
For `O=C1[C@H]2[C@H]3[C@H](O)[C@H](O)CC(=NO[C@@H]4O[C@H](CO)[C@@H](O)[C@H](O)[C@H]4O)[C@@H]3CC[C@H]2C(=O)N1c1cccc(Oc2ccccc2)c1`, the z-score is 0.647 in assay [1]; 0.0857 (inactive) in assay [2]; -0.602 (inactive) in assay [3]; -0.343 (inactive) in [5]; 0.0867 (inactive) in assay [6]; -0.492 (inactive) in assay [7]. For the same compound, the z-score in assay [8] was -0.961 (inactive); in [9], 0.279. The composite z-score in assay [4] was -0.111 (inactive); in [10], -0.124.
With `COC(=O)CC=C[C@@H](C)[C@@H](C=NOC[C@@H](O)COCc1ccco1)NS(=O)(=O)c1ccc(C)cc1`, the z-score was -0.8 in [1]; 0.0959 (inactive) in assay [2]; -0.309 (inactive) in assay [3]; -0.312 (inactive) in [5]; 0.186 (inactive) in [6]; 0.388 (inactive) in assay [7]. The results for the z-score in assay [8] and in [9] were 0.124 (inactive) and -0.974, respectively. Besides, the composite z-score in assay [4] is 0.444 (inactive); in assay [10] it was -0.309.
For the compound `CC(=O)OC[C@H]1O[C@@H](ON=C(C)CCC(=O)OC[C@H]2O[C@H](C#Cc3ccccc3)C=C[C@@H]2Oc2ccc(C)cc2)[C@H](OC(C)=O)[C@@H](OC(C)=O)[C@@H]1OC(C)=O`, the z-score in [1] is 0.0214; in assay [2], -0.053 (inactive); in assay [3], 0.364 (inactive); in assay [5] it was -0.102 (inactive); in assay [6] it was 0.0837 (inactive); in [7] it was 0.297 (inactive). Besides, the values for the z-score in assay [8] and in [9] were -0.905 (inactive) and 0.135, respectively. For the same compound, the composite z-score in assay [4] was -0.47 (inactive); in assay [10], -0.269.
As for `CC(CCC(=O)OC[C@H]1O[C@H](C#Cc2ccccc2)C=C[C@@H]1Oc1ccc(C)cc1)=NO[C@H](C)c1cn([C@@H]2COC[C@H]2O)nn1`, the z-score in assay [1] is -0.458; in assay [2] it was -0.174 (inactive); in [3] it was -1.7 (inactive); in assay [5] it was 1.12 (inactive); in [6], -2.02 (inactive); in [7] it was -0.698 (inactive). For the same compound, the results for the z-score in assay [8] and in assay [9] were -0.651 (inactive) and -0.474, respectively. The composite z-score in assay [4] is -2.12 (inactive); in assay [10], -0.0793.
In the case of `C#CCCCON=C1C[C@@H](O)[C@@H](O)[C@@H]2[C@@H]3C(=O)N(CC)C(=O)[C@@H]3CC[C@H]12`, the z-score in [1] is -0.588; in assay [2], 0.866 (inactive); in assay [3] it was -0.729 (inactive); in [5], -0.143 (inactive); in [6], -0.0584 (inactive); in assay [7], -0.312 (inactive). Besides, the z-score in [8] is -0.241 (inactive); in [9], -1.09. For the same compound, the composite z-score in assay [4] is -0.0526 (inactive); in assay [10], -0.114.
